Measurements as given in PubChem BioAssay AID2535 (National Center for Advancing Translational Sciences (NCATS), 2010).

biological target: Pyruvate kinase PKLR (Homo sapiens) (UniProt P30613); assay: Secondary Concentration-Response Assay for Activators of Human Liver Pyruvate Kinase: for Probe SAR; conditions: purified hPK-L, ATP production, Kinase-Glo luminescence; series mostly up to 58.3 µM; activity change, positive = activation: at the top concentration;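 note: 0% = uninhibited enzyme wells on each plate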
Sequence (P30613 whole entry, looked up): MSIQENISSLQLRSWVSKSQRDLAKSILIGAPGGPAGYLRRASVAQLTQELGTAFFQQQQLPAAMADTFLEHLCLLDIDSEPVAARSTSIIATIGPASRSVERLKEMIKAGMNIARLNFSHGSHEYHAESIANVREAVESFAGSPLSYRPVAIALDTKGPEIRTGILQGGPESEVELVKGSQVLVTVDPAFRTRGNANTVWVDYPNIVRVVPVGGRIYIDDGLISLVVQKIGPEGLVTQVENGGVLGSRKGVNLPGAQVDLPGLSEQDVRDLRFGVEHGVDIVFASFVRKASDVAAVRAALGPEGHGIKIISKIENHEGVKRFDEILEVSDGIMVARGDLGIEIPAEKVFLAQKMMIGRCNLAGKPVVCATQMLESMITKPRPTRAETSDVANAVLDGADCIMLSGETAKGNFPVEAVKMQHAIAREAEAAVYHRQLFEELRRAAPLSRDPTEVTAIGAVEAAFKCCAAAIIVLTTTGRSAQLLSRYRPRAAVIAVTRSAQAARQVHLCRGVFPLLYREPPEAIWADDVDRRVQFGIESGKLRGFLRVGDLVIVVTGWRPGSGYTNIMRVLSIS
Summary of the method: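 Luciferase-coupled luminescence (Kinase-Glo) reports ATP made by 0.1 nM hPK-L from 0.5 mM PEP (at Km) and 0.1 mM ADP (about 10-fold below Km); pH 7.2 imidazole buffer, 1 h room temperature, in concentration-response format.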

Activity change, positive = activation, inactive:
Cc1ccc(NS(=O)(=O)c2ccc3c(c2)CCC(=O)N3)cc1C 7.77%
O=C1CCc2cc([S+](=O)([O-])NC3CCOCC3)ccc2N1 -3.54%
Cc1ccc(NS(=O)(=O)c2cc3c(cc2C)NC(=O)CO3)cc1C 14%
O=C1c2ccccc2C(=O)N1Cc1ccccc1 3.62%
CCNc1cccc(S(=O)(=O)N2CCN(S(=O)(=O)c3ccc4c(c3)OCCO4)CC2)c1 21.8%
Cc1ccc(NS(=O)(=O)c2ccc3c(c2)CC(=O)N3)cc1C 30%
CSc1cc2c(s1)c1cnn(Cc3cccc(N)c3)c(=O)c1n2C 15.7%
Cc1ccccc1Nc1c(-c2ccccc2)nc2cccc(C)n12 0.826%
Cc1cc(N2C(=O)c3ccccc3C2=O)no1 -9.96%
COc1cccc(N2C(=O)c3ccccc3C2=O)n1 6.52%
Cc1ccc(NS(=O)(=O)c2cc3c(cc2-c2ccco2)NC(=O)CO3)cc1C 5.64%
O=C1CCc2cc(S(=O)(=O)Nc3ccccc3F)ccc2N1 -10.2%
N#Cc1cccc(NS(=O)(=O)c2ccc3c(c2)CCC(=O)N3)c1 14.9%
Cc1nc(-c2ccc(S(=O)(=O)Nc3ccc(C)c(C)c3)s2)cs1 4.91%
O=C1CCc2cc(S(=O)(=O)Nc3ccc4c(c3)OCCO4)ccc2N1 8.86%
Cc1ccc(NS(=O)(=O)c2cc3c(cc2N2CCCCC2)NC(=O)CC3)cc1C -2.91%
Cc1ccc(NS(=O)(=O)c2ccc3c(c2)N(C)CCO3)cc1C 8.48%
O=C1CCc2cc(S(=O)(=O)Nc3cccc(Cl)c3)ccc2N1 3.94%
Nc1cc(S(=O)(=O)N2CCN(S(=O)(=O)c3ccc4c(c3)OCCO4)CC2)ccn1 21.6%
